This passage reports growth results from PubChem BioAssay (NCI).

Structures are written as SMILES. The panel holds about 83,000 compounds, 20% with a hit somewhere; the sample as a whole holds those more often.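 Growth was measured after 48 h exposure to one concentration of compound in 96-well plates. Values under 10 count as active.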 A number with no mark means an inactive call. The source made the active and inactive calls.

Test systems include DU-145 prostate; K-562 leukemia; MALME-3M melanoma; MDA-MB-231 breast; RXF 393 renal; SF-268 CNS; SF-295 CNS; SF-539 CNS; UACC-257 melanoma; M14 melanoma; HCT-15 colon; HT29 colon; SNB-75 CNS; SNB-19 CNS; U251 CNS; PC-3 prostate; SK-MEL-5 melanoma; UACC-62 melanoma; LOX IMVI melanoma; SK-MEL-28 melanoma.
What all share (experiment): NCI-60 one-dose screen, 48 h (100 = growth as untreated, 0 = no growth, -100 = all killed)
Holding throughout (details): 10 µM unless noted

Consider `O=C(Cn1cc(CSc2nc3ccccc3o2)nn1)Nc1ccc(F)cc1F`, for which the growth with DU-145 prostate was 124%; in the test with K-562 leukemia, 107%; with MALME-3M melanoma, 106%; with MDA-MB-231 breast, 112%; with RXF 393 renal, 103%; in the test on SF-268 CNS it was 115%. The growth with SF-295 CNS is 106%; in the test with SF-539 CNS, 106%; in the test with UACC-257 melanoma it was 103%; with M14 melanoma, 108%; in the test on HCT-15 colon, 107%; with HT29 colon, 128%. Moreover, the growth was 103% with SNB-75 CNS; 101% in the test on SNB-19 CNS; 120% with U251 CNS; 101% with PC-3 prostate; 98.4% in the test on SK-MEL-5 melanoma; 111% with UACC-62 melanoma. Further, the values for the growth in the test on LOX IMVI melanoma and in the test on SK-MEL-28 melanoma were 108% and 114%, respectively.

For `COc1ccc(Nc2ncc(Br)c(NCCCNC(=O)C3CCCC3)n2)cc1`, the growth in the test on DU-145 prostate is 48.9%; with K-562 leukemia it was 31.2%; with MALME-3M melanoma, 58.5%; in the test with MDA-MB-231 breast it was -27.7% (active); with RXF 393 renal it was -20.9% (active); with SF-268 CNS, 21.6%. For the same molecule, the growth is 39.4% with SF-295 CNS; 2.9% (active) in the test on SF-539 CNS; 96.5% in the test with UACC-257 melanoma; 61.5% with M14 melanoma; 37.1% in the test on HCT-15 colon; 47.5% with HT29 colon. Moreover, the growth in the test with SNB-75 CNS was 51.1%; with SNB-19 CNS, 35.2%; in the test with U251 CNS it was 27.2%; with PC-3 prostate it was 44%; in the test with SK-MEL-5 melanoma, 67.5%; with UACC-62 melanoma, 46.2%. Moreover, the growth in the test with LOX IMVI melanoma is 11%; in the test on SK-MEL-28 melanoma it was 57.2%.

Regarding `CCCCNCCCCCNc1cc(OC)cc2cccnc12`, the growth is 120% in the test on DU-145 prostate; 76.8% in the test on K-562 leukemia; 80.8% with MALME-3M melanoma; 87.3% in the test on MDA-MB-231 breast; 87.7% in the test on RXF 393 renal; 95% with SF-268 CNS. Moreover, the growth in the test on SF-295 CNS was 96.1%; in the test on SF-539 CNS, 92.8%; in the test on UACC-257 melanoma, 93.1%; with M14 melanoma, 97.1%; in the test with HCT-15 colon, 88.2%; in the test with HT29 colon, 96%. In addition, the growth was 74.1% in the test on SNB-75 CNS; 95.5% with SNB-19 CNS; 91.8% in the test on U251 CNS; 77.8% in the test on PC-3 prostate; 94.3% in the test with SK-MEL-5 melanoma; 83.2% in the test with UACC-62 melanoma. The growth with LOX IMVI melanoma was 105%; in the test on SK-MEL-28 melanoma it was 98.8%.

Take `COC(=O)[C@@H](CCCCNC(=O)[C@]12CCC(C)(C)C[C@@H]1C1=CC[C@@H]3[C@@]4(C)C/C(=C/c5ccco5)C(=O)C(C)(C)[C@@H]4CC[C@@]3(C)[C@]1(C)CC2)NC(=O)[C@]12CCC(C)(C)C[C@@H]1C1=CC[C@@H]3[C@@]4(C)C/C(=C/c5ccco5)C(=O)C(C)(C)[C@@H]4CC[C@@]3(C)[C@]1(C)CC2`: the growth is 115% in the test with DU-145 prostate; 95.8% with K-562 leukemia; 102% in the test on MALME-3M melanoma; 92.4% in the test on MDA-MB-231 breast; 119% in the test on RXF 393 renal; 104% in the test on SF-268 CNS. For the same molecule, the growth in the test with SF-295 CNS is 101%; in the test on SF-539 CNS, 97.1%; in the test on UACC-257 melanoma it was 100%; in the test on M14 melanoma it was 107%; with HCT-15 colon, 103%; with HT29 colon it was 112%. In addition, the growth in the test on SNB-75 CNS is 106%; with SNB-19 CNS, 95.3%; with U251 CNS, 106%; in the test on PC-3 prostate, 90.3%; in the test on SK-MEL-5 melanoma it was 97.5%; with UACC-62 melanoma, 97.8%. Moreover, the growth in the test on LOX IMVI melanoma and with SK-MEL-28 melanoma was 107% each time.

For `C#CCNC(=O)[C@H](CC)[C@H]1CC[C@H](C)[C@H]([C@@H](C)[C@H](O)[C@H](C)C(=O)[C@H](CC)C2O[C@]3(C=CC(=O)[C@]4(CC[C@@](C)([C@H]5CC[C@](O)(CC)[C@H](C)O5)O4)O3)[C@H](C)C[C@@H]2C)O1` (stereo not given in full), the growth with DU-145 prostate is 22.6%; in the test with K-562 leukemia it was 8.66% (active); with MALME-3M melanoma, 48.8%; with MDA-MB-231 breast it was -0.208% (active); in the test with RXF 393 renal, 14%; with SF-268 CNS, 45.9%. The growth with SF-295 CNS was 43.9%; in the test with SF-539 CNS it was 6.76% (active); with UACC-257 melanoma, 68.1%; in the test on M14 melanoma, -11.9% (active); in the test with HCT-15 colon it was 28.8%; in the test on HT29 colon it was 29.3%. The growth with SNB-75 CNS was -19.5% (active); in the test with SNB-19 CNS it was 42.1%; in the test with U251 CNS it was 52.2%; with PC-3 prostate, 21%; in the test on SK-MEL-5 melanoma, 7.94% (active); in the test with UACC-62 melanoma, 41.3%. Moreover, the growth in the test with LOX IMVI melanoma was 32.3%; in the test on SK-MEL-28 melanoma, 58.6%.

On to `COC1=CC(c2ccc[nH]2)=N/C1=C\c1[nH]c(C)c(CC(=O)NCc2ccccc2)c1C`, for which the growth was 34.7% in the test with DU-145 prostate; 0.172% (active) with K-562 leukemia; -42.2% (active) in the test on MALME-3M melanoma; 0.672% (active) in the test on MDA-MB-231 breast; 30.5% with RXF 393 renal; 11.3% in the test with SF-268 CNS. In addition, the growth in the test on SF-295 CNS was -55.5% (active); with SF-539 CNS, 2.49% (active); in the test with UACC-257 melanoma it was -19.4% (active); with M14 melanoma, -49% (active); in the test with HCT-15 colon, -26% (active); with HT29 colon, 15.1%. Moreover, the growth is 58.3% with SNB-75 CNS; -1.25% (active) with SNB-19 CNS; 18.7% in the test on U251 CNS; 12% with PC-3 prostate; -64% (active) with SK-MEL-5 melanoma; -30.5% (active) in the test on UACC-62 melanoma. For the same molecule, the growth in the test on LOX IMVI melanoma is -76.1% (active); in the test with SK-MEL-28 melanoma, 22.1%.

For the molecule `COc1cc2oc(-c3cccc(NC(=O)c4ccccc4)c3)cc(=O)c2c(OC)c1OC`, the growth in the test on DU-145 prostate was 85.5%; in the test with K-562 leukemia, 43.1%; in the test on MALME-3M melanoma it was 86.8%; in the test on MDA-MB-231 breast, 74.7%; in the test on RXF 393 renal, 74.4%; in the test with SF-268 CNS, 72.3%. Besides, the growth is 77.8% in the test on SF-295 CNS; 67.8% with SF-539 CNS; 99.7% in the test on UACC-257 melanoma; 75.3% in the test with M14 melanoma; 65.2% in the test with HCT-15 colon; 77.1% in the test on HT29 colon. Also, the growth is 77.4% with SNB-75 CNS; 91.4% in the test with SNB-19 CNS; 83.7% in the test on U251 CNS; 53.1% in the test on PC-3 prostate; 63.2% in the test with SK-MEL-5 melanoma; 66.8% in the test on UACC-62 melanoma. For the same molecule, the growth is 61.7% in the test on LOX IMVI melanoma and 73.2% in the test with SK-MEL-28 melanoma.
